Several values for one entry are separate records, joined by “and”; a condition that tells them apart may be missing. Equal values may be shown once. Values without a mark were called inactive. Records with an inconclusive call do not appear. Entries that show only a call come without a potency. Activity calls are given as the source filed them. Unless noted, the call rests on the fitted dose curve; in most records, active means well fitted curve in the direction sought with a large enough effect in the repeat runs; inconclusive means weak or mixed curves; inactive means no such curve, though single readings can be large; an effect the other way counts as inactive or inconclusive.
Assays:
[1] = qHTS assay to test for compound auto fluorescence at 535 nm (green) in HEK293 cells (AID 720680)
[2] = qHTS assay to test for compound auto fluorescence at 460 nm (blue) in HEK293 cell free culture (AID 720681)
Outline: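 Blue fluorescence (Ex 405/Em 460 nm, triamterene-equivalent) was read immediately after pin transfer of compound or DMSO into medium (DMEM, 10% FBS) without cells.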

[3] = qHTS assay to test for compound auto fluorescence at 535 nm (green) in HEK293 cell free culture (AID 720682)
Outline: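 Measurement is a direct plate read of green fluorescence (485 nm in, 535 nm out) after compound addition to serum-supplemented DMEM lacking cells, with fluorescein used to express intensities.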

[4] = qHTS assay to test for compound auto fluorescence at 590 nm (red) in HEK293 cell free culture (AID 720683)
Outline: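 Red-channel autofluorescence of compounds in culture medium (DMEM, 10% FBS), no cells, measured at 540/590 nm. Rose Bengal sodium is the reference fluorophore for equivalence.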

[5] = qHTS assay to test for compound auto fluorescence at 590 nm (red) in HepG2 cell free culture (AID 720684)
Outline: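 Steps: dispense MEM/10% FBS medium, no cells; pin compound or DMSO vehicle; read red channel, Ex/Em 540/590 nm. Output given as Rose Bengal sodium equivalents.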

[6] = qHTS assay to test for compound auto fluorescence at 460 nm (blue) in HepG2 cell free culture (AID 720685)
Outline: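 Compound (23 nL) or DMSO pinned into cell-free MEM with 10% FBS; blue fluorescence read at 405/460 nm excitation/emission, expressed as auto-fluorescence equivalency to triamterene.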

[7] = qHTS assay to test for compound auto fluorescence at 535 nm (green) in HepG2 cell free culture (AID 720686)
[8] = qHTS assay to test for compound auto fluorescence at 460 nm (blue) in HepG2 cells (AID 720687)
Outline: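 Blue-channel autofluorescence (Ex/Em 405/460 nm, triamterene-equivalent) was measured after 1 hr compound exposure at 37 C, 5% CO2. Cells were HepG2, plated overnight at 37 C in MEM plus 10% FBS.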

[9] = target: Glucocorticoid receptor (Homo sapiens) (UniProt P04150); assay: qHTS assay to identify small molecule agonists of the glucocorticoid receptor (GR) signaling pathway (AID 720691; active means well fitted activation curve with a large enough effect in the signal ratio in the repeat runs, not every such curve was filed as active; the % refers to the signal ratio)
Outline: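 qHTS in GR-bla HeLa cells: 4 h settling at 37 C/5% CO2, 18 h compound incubation at 37 C, 2 h LiveBLAzer B/G FRET substrate at room temperature, fluorescence intensity measured.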

[10] = qHTS assay to identify small molecule antagonists of the glucocorticoid receptor (GR) signaling pathway - cell viability counter screen (AID 720693); further: nearly all actives have a fitted effect of over 55% in size
[11] = qHTS assay for identifying genotoxic compounds that show differential cytotoxicity against isogenic chicken DT40 cell lines with known DNA damage response pathways - Rev3 mutant cell line (AID 743014); further: nearly all actives have a fitted effect of over 55% in size; further: potency means the concentration at half of the fitted maximal effect
[12] = qHTS assay to identify small molecule antagonists of the androgen receptor (AR) signaling pathway - cell viability counter screen (AID 743033; further: nearly all actives have a fitted effect of over 45% in size)
[13] = target: Androgen receptor (Homo sapiens) (UniProt P10275); assay: qHTS assay to identify small molecule antagonists of the androgen receptor (AR) signaling pathway (AID 743035; active means well fitted inhibition curve with a large enough effect in the signal ratio in the repeat runs, not every such curve was filed as active; the % refers to the signal ratio)
Outline: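 Beta-lactamase FRET read (2 h RT incubation with LiveBLAzer B/G) following 16 h of compound plus R1881 treatment of AR-UAS-bla HEK293 cells, which had been pre-incubated 4 h at 37C.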

[14] = target: Androgen receptor (Homo sapiens) (UniProt P10275); assay: qHTS assay to identify small molecule agonists of the androgen receptor (AR) signaling pathway (AID 743036; active means well fitted activation curve with a large enough effect in the signal ratio in the repeat runs, with a control signal flat, not every such curve was filed as active; the % refers to the signal ratio)
Outline: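 Beta-lactamase under UAS control, stably integrated in HEK293 GripTite cells, reports receptor activation. After 16 h compound treatment, cells received FRET substrate for 2 h at room temperature before fluorescence reading.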

[15] = target: Androgen receptor (Homo sapiens) (UniProt P10275); assay: qHTS assay to identify small molecule agonists of the androgen receptor (AR) signaling pathway using the MDA cell line (AID 743040; further: nearly all actives have a fitted effect of over 20% in size)
Outline: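 Cells plated, 5 h at 37C/0% CO2; compound or DMSO pinned; 16 h at 37C; ONE-Glo added; luminescence measured after 30 min at room temperature. Reporter line: MDA-kb2 with MMTV-luciferase responsive to AR and GR.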

[16] = qHTS assay to identify small molecule antagonists of the androgen receptor (AR) signaling pathway using the MDA cell line - cell viability counter screen (AID 743041; further: nearly all actives have a fitted effect of over 45% in size)
Outline: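 Cells were plated at 3,000 per well and left 5 h. Compounds in DMSO were then pinned in, followed by R1881. After 16 h at 37C, CellTiter-Fluor fluorescence gave viability.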

[17] = target: Androgen receptor (Homo sapiens) (UniProt P10275); assay: qHTS assay to identify small molecule antagonists of the androgen receptor (AR) signaling pathway using the MDA cell line (AID 743042; further: nearly all actives have a fitted effect of over 55% in size)
Outline: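 Antagonist mode: compounds plus R1881 agonist added to MDA-kb2 AR-luc cells, incubated 16 h at 37C. Luciferase reporter luminescence quantified, with multiplexed CellTiter-Fluor readout for cell viability.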

[18] = qHTS assay for identifying genotoxic compounds that show differential cytotoxicity against isogenic chicken DT40 cell lines with known DNA damage response pathways - Rad54/Ku70 mutant cell line (AID 743015); further: nearly all actives have a fitted effect of over 60% in size; further: potency means the concentration at half of the fitted maximal effect
[19] = target: Glucocorticoid receptor (Homo sapiens) (UniProt P04150); assay: qHTS assay to identify small molecule antagonists of the glucocorticoid receptor (GR) signaling pathway (AID 720692; active means well fitted inhibition curve with a large enough effect in the signal ratio in the repeat runs, not every such curve was filed as active; the % refers to the signal ratio)
Outline: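 Inhibition of glucocorticoid signalling is measured in HeLa cells with a GRE-controlled beta-lactamase reporter; cells are co-treated with compound and 5 nM dexamethasone (final) for 18 h before FRET substrate readout.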

[20] = qHTS assay for identifying genotoxic compounds that show differential cytotoxicity against isogenic chicken DT40 cell lines with known DNA damage response pathways - wild type cell line (AID 743012); further: nearly all actives have a fitted effect of over 60% in size; further: potency means the concentration at half of the fitted maximal effect
Outline: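 First, wild type DT40 cells were plated at 300 per well and equilibrated about 0.5 h at 37 C/5% CO2. Next, compounds in DMSO were added and exposure lasted 40 h. Finally, CellTiter-Glo was added for 30 min at room temperature and luminescence recorded.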

Sequence of Androgen receptor (Homo sapiens) (P10275 whole entry, looked up): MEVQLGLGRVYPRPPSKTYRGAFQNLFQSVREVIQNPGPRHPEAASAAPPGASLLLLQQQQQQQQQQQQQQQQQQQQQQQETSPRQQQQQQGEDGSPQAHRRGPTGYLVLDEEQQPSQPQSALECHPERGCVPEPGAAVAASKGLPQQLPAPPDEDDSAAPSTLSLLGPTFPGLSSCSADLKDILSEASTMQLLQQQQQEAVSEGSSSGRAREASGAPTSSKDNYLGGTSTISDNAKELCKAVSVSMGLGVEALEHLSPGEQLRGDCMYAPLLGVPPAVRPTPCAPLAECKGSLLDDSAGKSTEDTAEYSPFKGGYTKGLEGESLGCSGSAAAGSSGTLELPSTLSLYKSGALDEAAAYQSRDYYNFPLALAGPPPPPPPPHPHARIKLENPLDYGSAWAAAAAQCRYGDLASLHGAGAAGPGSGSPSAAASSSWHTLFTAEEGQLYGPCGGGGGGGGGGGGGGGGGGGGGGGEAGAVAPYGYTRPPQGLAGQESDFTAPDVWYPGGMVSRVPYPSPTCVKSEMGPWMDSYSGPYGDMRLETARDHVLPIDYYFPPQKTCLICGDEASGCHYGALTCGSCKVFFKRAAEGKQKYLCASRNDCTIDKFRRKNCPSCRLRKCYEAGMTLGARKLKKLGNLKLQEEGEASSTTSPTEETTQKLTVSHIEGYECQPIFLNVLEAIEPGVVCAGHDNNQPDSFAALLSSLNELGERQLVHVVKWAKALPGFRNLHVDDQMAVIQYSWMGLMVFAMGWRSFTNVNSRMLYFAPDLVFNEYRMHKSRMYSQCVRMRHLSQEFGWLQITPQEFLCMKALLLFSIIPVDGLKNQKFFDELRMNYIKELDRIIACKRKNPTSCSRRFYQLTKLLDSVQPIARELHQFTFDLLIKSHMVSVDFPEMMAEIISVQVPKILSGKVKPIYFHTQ
Sequence of Glucocorticoid receptor (Homo sapiens) (P04150 whole entry, looked up): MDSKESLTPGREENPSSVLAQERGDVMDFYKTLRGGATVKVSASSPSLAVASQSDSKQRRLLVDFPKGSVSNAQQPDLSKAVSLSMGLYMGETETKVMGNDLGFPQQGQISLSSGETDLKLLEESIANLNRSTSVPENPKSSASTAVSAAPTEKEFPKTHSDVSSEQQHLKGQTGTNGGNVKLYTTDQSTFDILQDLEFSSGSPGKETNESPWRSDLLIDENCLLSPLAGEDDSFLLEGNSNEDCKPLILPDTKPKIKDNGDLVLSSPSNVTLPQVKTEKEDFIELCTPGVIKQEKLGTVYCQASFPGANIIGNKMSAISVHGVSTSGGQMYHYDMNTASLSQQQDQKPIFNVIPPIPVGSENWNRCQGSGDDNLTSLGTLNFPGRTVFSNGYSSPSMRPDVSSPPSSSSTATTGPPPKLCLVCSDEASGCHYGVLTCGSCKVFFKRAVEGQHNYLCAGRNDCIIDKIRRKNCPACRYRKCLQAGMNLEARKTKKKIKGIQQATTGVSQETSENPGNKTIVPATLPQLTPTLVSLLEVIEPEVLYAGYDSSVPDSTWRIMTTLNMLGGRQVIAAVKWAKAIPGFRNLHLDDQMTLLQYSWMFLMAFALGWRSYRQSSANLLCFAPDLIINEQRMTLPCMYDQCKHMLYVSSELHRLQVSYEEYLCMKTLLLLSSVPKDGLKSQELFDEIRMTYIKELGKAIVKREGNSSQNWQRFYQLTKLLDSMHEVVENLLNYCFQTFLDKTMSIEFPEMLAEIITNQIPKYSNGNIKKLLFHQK

**Q.** Which results are given for `Cc1nc(C)c(C)nc1C`?
**A.** outcome [1]: inactive; Potency [2]: inactive; outcome [3]: inactive; outcome [4]: inactive; outcome [5]: inactive; outcome [6]: inactive; outcome [7]: inactive; outcome [8]: inactive; Potency [9]: inactive; Potency [10]: inactive; Potency [11]: inactive; Potency [12]: inactive; Potency [13]: inactive; outcome [14]: inactive; outcome [15]: inactive; Potency [16]: inactive; Potency [17]: inactive

**Q.** With `O=Cc1ccc([N+](=O)[O-])cc1` as the compound, how does the outcome [1] read?
**A.** inactive

**Q.** What about the Potency [2] of the same compound?
**A.** inactive

**Q.** What about the outcome [3] of the same compound?
**A.** inactive

**Q.** And the outcome [4]?
**A.** inactive

**Q.** And the outcome [5]?
**A.** inactive

**Q.** What about the outcome [6] of the same compound?
**A.** inactive

**Q.** And the outcome [7]?
**A.** inactive

**Q.** And the outcome [8]?
**A.** inactive

**Q.** And the Potency [9]?
**A.** inactive

**Q.** What about the Potency [10] of the same compound?
**A.** inactive

**Q.** And the Potency [18]?
**A.** 48.9 µM (active)

**Q.** What about the Potency [12] of the same compound?
**A.** inactive

**Q.** What about the Potency [16] of the same compound?
**A.** inactive

**Q.** Which outcome [1] does the source give for `SCCOCCOCCS` here?
**A.** inactive

**Q.** And the Potency [2]?
**A.** inactive

**Q.** And the outcome [3]?
**A.** inactive

**Q.** And the outcome [4]?
**A.** inactive

**Q.** And the outcome [5]?
**A.** inactive

**Q.** And the outcome [6]?
**A.** inactive

**Q.** And the outcome [7]?
**A.** inactive

**Q.** And the outcome [8]?
**A.** inactive

**Q.** And the Potency [19]?
**A.** inactive

**Q.** What about the Potency [10] of the same compound?
**A.** inactive

**Q.** What about the Potency [11] of the same compound?
**A.** inactive

**Q.** And the Potency [18]?
**A.** inactive

**Q.** And the Potency [12]?
**A.** inactive

**Q.** What about the Potency [16] of the same compound?
**A.** inactive

**Q.** For `CC(C)(C)NCC(O)COc1ccc(NC(=O)NC2CCCCC2)cc1` (stereo unspecified), which outcome [1] is on record?
**A.** inactive

**Q.** And the Potency [2]?
**A.** inactive

**Q.** And the outcome [3]?
**A.** inactive

**Q.** And the outcome [4]?
**A.** inactive

**Q.** And the outcome [5]?
**A.** inactive

**Q.** And the outcome [6]?
**A.** inactive

**Q.** And the outcome [7]?
**A.** inactive

**Q.** What about the outcome [8] of the same compound?
**A.** inactive

**Q.** And the Potency [9]?
**A.** inactive

**Q.** What about the Potency [10] of the same compound?
**A.** inactive

**Q.** What about the Potency [20] of the same compound?
**A.** 29.8 µM (active)

**Q.** What about the Potency [18] of the same compound?
**A.** 26.6 µM (active)

**Q.** And the Potency [12]?
**A.** inactive

**Q.** And the Potency [16]?
**A.** inactive

**Q.** For `CNc1ccccc1`, which outcome [1] is on record?
**A.** inactive

**Q.** And the Potency [2]?
**A.** inactive

**Q.** What about the outcome [3] of the same compound?
**A.** inactive

**Q.** What about the outcome [4] of the same compound?
**A.** inactive

**Q.** And the outcome [5]?
**A.** inactive

**Q.** And the outcome [6]?
**A.** inactive

**Q.** And the outcome [7]?
**A.** inactive

**Q.** What about the outcome [8] of the same compound?
**A.** inactive

**Q.** What about the Potency [9] of the same compound?
**A.** inactive

**Q.** What about the Potency [11] of the same compound?
**A.** inactive

**Q.** And the Potency [18]?
**A.** inactive

**Q.** And the Potency [12]?
**A.** inactive

**Q.** What about the Potency [16] of the same compound?
**A.** inactive

**Q.** With `CC(C)(C)c1ccc(CCC=O)cc1` as the compound, how does the outcome [1] read?
**A.** inactive

**Q.** And the Potency [2]?
**A.** inactive

**Q.** And the outcome [3]?
**A.** inactive

**Q.** What about the outcome [4] of the same compound?
**A.** inactive

**Q.** And the outcome [5]?
**A.** inactive

**Q.** And the outcome [6]?
**A.** inactive

**Q.** What about the outcome [7] of the same compound?
**A.** inactive

**Q.** What about the outcome [8] of the same compound?
**A.** inactive

**Q.** And the Potency [10]?
**A.** inactive

**Q.** And the Potency [20]?
**A.** inactive

**Q.** What about the Potency [11] of the same compound?
**A.** inactive

**Q.** And the Potency [18]?
**A.** inactive

**Q.** What about the Potency [12] of the same compound?
**A.** inactive

**Q.** And the Potency [16]?
**A.** inactive

**Q.** With `CCCCOC(=O)C(C)Oc1ccc(Oc2ccc(C(F)(F)F)cn2)cc1` (stereo unspecified) as the compound, how does the outcome [1] read?
**A.** inactive

**Q.** And the Potency [2]?
**A.** inactive

**Q.** And the outcome [3]?
**A.** inactive

**Q.** What about the outcome [4] of the same compound?
**A.** inactive

**Q.** And the outcome [5]?
**A.** inactive

**Q.** And the outcome [6]?
**A.** inactive

**Q.** What about the outcome [7] of the same compound?
**A.** inactive

**Q.** What about the outcome [8] of the same compound?
**A.** inactive

**Q.** And the Potency [9]?
**A.** inactive

**Q.** And the Potency [10]?
**A.** inactive

**Q.** And the Potency [12]?
**A.** inactive

**Q.** What does the source list for `Nc1nc(Cl)nc2c1ncn2[C@H]1C[C@H](O)[C@@H](CO)O1`?
**A.** outcome [1]: inactive; Potency [2]: inactive; outcome [3]: inactive; outcome [4]: inactive; outcome [5]: inactive; outcome [6]: inactive; outcome [7]: inactive; outcome [8]: inactive; Potency [10]: inactive; Potency [20]: 13.3 nM (active) and 1.9 nM (active); Potency [11]: 16.8 nM (active) and 1.7 nM (active); Potency [18]: 21.1 nM (active) and 2.7 nM (active); Potency [12]: inactive; Potency [16]: inactive

**Q.** Which results are given for `FC(F)(Cl)C(F)(Cl)Cl`?
**A.** outcome [1]: inactive; Potency [2]: inactive; outcome [3]: inactive; outcome [4]: inactive; outcome [5]: inactive; outcome [6]: inactive; outcome [7]: inactive; outcome [8]: inactive; Potency [10]: inactive; Potency [20]: inactive; Potency [11]: inactive; Potency [18]: inactive; Potency [12]: inactive; Potency [13]: inactive; outcome [14]: inactive; outcome [15]: inactive; Potency [16]: inactive; Potency [17]: inactive

**Q.** What does the source list for `CCCCCCCCC(=O)OCC(C)OC(=O)CCCCCCCC` (stereo unspecified)?
**A.** outcome [1]: inactive; Potency [2]: inactive; outcome [3]: inactive; outcome [4]: inactive; outcome [5]: inactive; outcome [6]: inactive; outcome [7]: inactive; outcome [8]: inactive; Potency [9]: inactive; Potency [10]: inactive; Potency [11]: inactive; Potency [12]: inactive; Potency [16]: inactive
